Bioassay records from PubChem.
Epigenetic reg = epigenetic control regulation, reporter derepression | 280,000 tested, 0.2% active | Potency, µM (doses to about 53.9 µM), without a hit: at the top dose GFP activation, hits mostly activators | murine LDR cells, GFP reporter derepression, 30 h | AID 1865; active = well fitted activation curve with a large enough effect; inconclusive = small, poorly fitted or top-dose-only effect; also: potency is read from the fitted curve at half-maximal effect; % of control where 0% means no effect; nearly all actives have a fitted effect of over 60% in size
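GFP-positive cell count by laser-scanning cytometry (objects 20–120 um) after 30 h, 37 C compound exposure of murine LDR cells; reporter is CMV-GFP integrated at a silenced locus, inducible by HDAC or DNMT inhibitors.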
TRHR ag = TRH receptor (human) agonism; 360,000 tested, 0.18% active; P34981; AID 493084; TRHR cells, calcium flux fluo-8, FDSS agonist mode; activation, % at 2 µM; also: 0% is about no effect
Target sequence (P34981 whole entry, looked up): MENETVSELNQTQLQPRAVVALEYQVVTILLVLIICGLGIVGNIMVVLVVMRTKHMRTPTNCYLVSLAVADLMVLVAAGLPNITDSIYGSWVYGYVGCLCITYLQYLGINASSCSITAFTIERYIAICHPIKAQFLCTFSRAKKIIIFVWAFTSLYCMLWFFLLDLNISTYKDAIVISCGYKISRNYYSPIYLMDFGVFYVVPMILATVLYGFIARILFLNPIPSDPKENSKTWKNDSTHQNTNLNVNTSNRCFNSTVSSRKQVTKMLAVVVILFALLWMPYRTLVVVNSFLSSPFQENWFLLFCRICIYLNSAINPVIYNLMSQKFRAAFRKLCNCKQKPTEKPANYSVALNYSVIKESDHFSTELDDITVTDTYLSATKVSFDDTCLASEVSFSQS
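Fluo-8-loaded TRHR cells; 10 s baseline, compound added, kinetic Ca2+ fluorescence read 1/s, agonist mode.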
D1 ag = human D1 receptor agonism; P21728; HEK293 T-REx D1 cells, calcium flux, agonist mode; activation, % at 2 µM; 360,000 tested, 1% active; also: 0% is about no effect
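Agonism was scored from calcium flux recorded over 180 s (1 read/s) after pintool compound addition, following a 10-cycle baseline. Cells were inducible force-coupled HEK293 TREx D1, plated overnight at 30 C and loaded with no-wash calcium dye.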
D1 potentiator = potentiators of human D1 dopamine receptor; 360,000 tested, 0.036% active; P21728; potentiation, % at 10 µM; HEK293 TREx D1 cells, calcium flux, dopamine EC20 potentiation; in the data active = potentiation above about 30%; also: 0% is about no effect
TRHR PAM = allosterically enhances the human TRH receptor. TRHR cells, fluo-8 calcium fluorescence, EC20 TRH enhancement. 360,000 tested, 0.66% active. enhancement, % at 2 µM. P34981; in the data active = enhancement above about 30%; also: 0% is about no effect
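TRHR-expressing cells loaded with fluo-8 calcium dye were read kinetically (ex 480/em 530) during compound addition, then stimulated with an EC20 of TRH (10 nM final). Enhancement of the Gq-mediated intracellular calcium response was scored.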
D1 antagonist = blocks dopamine activation of the human D1 receptor. P21728. HEK293 TREx D1 cells, calcium flux, dopamine EC80; hits give low values. activity change, negative = inhibition, % at 10 µM. 360,000 tested, 3.2% active. AID 504652; in the data active = activity change below about -30%; also: % is scaled to controls: 0 for no effect and ±100 for the full control effect
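Inducible Hek293 Trex D1 cells (tetracycline, overnight, 30 C). Calcium dye 30–90 min RT. Antagonist mode: EC80 dopamine added after 180 s compound read.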
* hit, by the source's call; ! = a repeat was not active; [ ] = another dose, or the depositor's remark. This is a sample that favours compounds with a hit; in the whole collection about 4.6% have one here. Rule as the data show it, unless noted: active = activation above about 30%; inactive = the rest.

How did COc1cccc(NC(=O)CSc2nnc3c(n2)[nH]c2ccc(C)cc23)c1 do in these assays?
TRHR ag: 0.3; D1 ag: 2.8; D1 potentiator: 4.8; TRHR PAM: 3.2; D1 antagonist: -84.5*

Results for COc1ccc(C(=O)NNc2ncnc3c2cnn3-c2ccc(C)cc2C)cc1 ?
Epigenetic reg: 1.4%; TRHR ag: -0.9; D1 ag: -4.4; D1 potentiator: -0.2; TRHR PAM: -0.1; D1 antagonist: -2.3

Results for Cc1cccc(NC(=O)c2ccc(CN3CC(=O)N4CCCCC4C3=O)cc2)c1C (centres undefined) ?
Epigenetic reg: -1.2%; TRHR ag: 0.8; D1 ag: -0.5; D1 potentiator: -0.6; TRHR PAM: 44.8*; D1 antagonist: 1.5

Results for O=C(CCC1CCCC1)N1CCN(S(=O)(=O)c2ccc(Br)cc2)CC1 ?
TRHR ag: -0.8; D1 ag: -0.4; D1 potentiator: -8.3; TRHR PAM: -7.5; D1 antagonist: -30.7*

What do the screens show for `COc1ccc(/C=C2\N=C3CCCCCN3C2=O)cc1OC`?
Epigenetic reg: -1.0%; TRHR ag: -0.6; D1 ag: 0.9; D1 potentiator: -2.4; TRHR PAM: -2.6; D1 antagonist: 7.7

What do the screens show for `CSC1=N/C(=C\c2ccccc2)C(=O)N1C`?
Epigenetic reg: 3.8%

Results for CC(C)=NOC[C@@H](O)COCc1ccco1 ?
Epigenetic reg: 1.1%[10.1 µM]

What do the screens show for `CSc1ccc(CCNC(=O)c2sc3ncccc3c2-n2cccc2)cc1`?
Epigenetic reg: 2.8%; TRHR ag: 0.2; D1 ag: 15.6; D1 potentiator: -0.2; TRHR PAM: -2.0; D1 antagonist: -1.9

How did CCCCCCN1C=CC=C/C1=C\C=C(C#N)C#N do in these assays?
Epigenetic reg: 19.2%; TRHR ag: 27.9; D1 ag: 63.7*; D1 potentiator: 6.8; TRHR PAM: -3.4; D1 antagonist: -7.2

What do the screens show for `OCCOCCN1CCN(C(c2ccccc2)c2ccc(Cl)cc2)CC1` (centres undefined)?
Epigenetic reg: -0.6%; TRHR ag: 0.9; D1 ag: 9.5; D1 potentiator: -3.2; TRHR PAM: 4.3; D1 antagonist: 11.0

How did COc1ccc(Nc2ncc(C(=O)Nc3cccc(OC)c3)c3ccccc23)cc1 do in these assays?
Epigenetic reg: -1.0%; TRHR ag: -0.1; D1 ag: 3.5; D1 potentiator: -0.3; TRHR PAM: 0.2; D1 antagonist: 2.4

Results for C#CCOCCOCCOCCNc1nc(N2CCN(C(=O)CCCCCCCCCCNC(=O)[C@H](CCCCN)n3cc(CCCC(=O)O)nn3)CC2)nc(N2CCN(C(=O)CCCCCCCCCCNC(=O)[C@H](CCCCN)n3cc(CCCC(=O)O)nn3)CC2)n1 ?
TRHR ag: 0.3; D1 ag: 1.0; D1 potentiator: -3.5; TRHR PAM: 4.0; D1 antagonist: -28.0

Results for O=C(CN1C(=O)CC(c2ccc(F)cc2)=Nc2ccccc21)NCc1ccccc1Cl ?
Epigenetic reg: 0.0%; TRHR ag: 1.0; D1 ag: 3.1; D1 potentiator: 1.8; TRHR PAM: -2.5; D1 antagonist: -46.2*

What do the screens show for `Cc1occc1C(=O)Nc1cccc(C(=O)NCc2ccccc2)c1`?
Epigenetic reg: 0.0%; TRHR ag: 0.0; D1 ag: 6.0; D1 potentiator: -15.8; TRHR PAM: 1.2; D1 antagonist: -39.6*

How did COc1cccc2c1cc1c(=O)n(CC(=O)N3CCN(c4cccc(C(F)(F)F)c4)CC3)nc(C)n12 do in these assays?
Epigenetic reg: 0.0%; TRHR ag: 0.2; D1 ag: 0.4; D1 potentiator: -1.4; TRHR PAM: -7.8; D1 antagonist: -1.7

How did Cc1nc(NCCCn2ccnc2)c2ccccc2n1 do in these assays?
Epigenetic reg: 1.6%; TRHR ag: 0.3; D1 ag: 0.5; D1 potentiator: -9.2; TRHR PAM: -8.1; D1 antagonist: -0.6

What do the screens show for `CN(C)c1ccc(/C=C/C(=O)c2ccccc2O)cc1`?
Epigenetic reg: -3.7%; TRHR ag: 13.4; D1 ag: 35.1*; D1 potentiator: -0.7; TRHR PAM: -5.7; D1 antagonist: -25.0

Results for Cc1ccccc1-c1nc(CS(=O)(=O)CC(=O)N2CCOCC2)c(C)o1 ?
TRHR ag: -0.4; D1 ag: 6.8; D1 potentiator: -3.0; TRHR PAM: 10.1; D1 antagonist: 2.8

What do the screens show for `Cc1cc(NS(=O)(=O)c2ccc(NS(=O)(=O)c3ccc(Br)cc3)cc2)no1`?
TRHR ag: -0.1; D1 ag: 0.9; D1 potentiator: 0.5; TRHR PAM: 33.4*; D1 antagonist: 4.6

Results for CCOC(=O)c1ccccc1-n1c(C)cc(C2N=C(N)Nc3nc4ccccc4n32)c1C (centres undefined) ?
Epigenetic reg: 0.8%; TRHR ag: 0.1; D1 ag: 2.2; D1 potentiator: -5.5; TRHR PAM: 0.8; D1 antagonist: -35.6*

How did Cc1ccc(NC(=O)c2ccc3c(=O)n4c(nc3c2)CCCCC4)nc1 do in these assays?
TRHR ag: 0.5; D1 ag: 0.7; D1 potentiator: -0.1; TRHR PAM: 0.9; D1 antagonist: 13.7

Results for Cc1ccc(CNc2nc(-c3ccco3)nn2C(=O)c2ccccc2[N+](=O)[O-])cc1 ?
Epigenetic reg: -3.2%; TRHR ag: -1.7; D1 ag: 7.0; D1 potentiator: -2.4; TRHR PAM: 37.4*; D1 antagonist: -62.0*

What do the screens show for `O=C(CSC1=NC(=O)C(c2ccccc2)C(=O)N1)Nc1cccc(Cl)c1` (centres undefined)?
Epigenetic reg: -0.3%; TRHR ag: 0.3; D1 ag: 0.7; D1 potentiator: -9.8; TRHR PAM: -1.4; D1 antagonist: -32.7*

How did Cc1ccc(N(C)C(=O)C2CCN(S(=O)(=O)c3ccc4c(c3)oc(=O)n4C)CC2)cc1 do in these assays?
Epigenetic reg: 4.1%; TRHR ag: 0.1; D1 ag: -0.8; D1 potentiator: 7.1; TRHR PAM: 1.0; D1 antagonist: -14.3

Results for Cc1nn(CCC(=O)NCc2ccc(N(C)C)cc2)c(=O)c2nn(-c3ccccc3)c(C)c12 ?
Epigenetic reg: 3.8%; TRHR ag: 0.5; D1 ag: 0.0; D1 potentiator: 5.0; TRHR PAM: -2.5; D1 antagonist: -31.4*!

How did CCN(CC)CCCNC(=O)C1c2ccccc2Oc2ccccc21 do in these assays?
Epigenetic reg: -7.2%; TRHR ag: 0.3; D1 ag: 0.6; D1 potentiator: -4.2; TRHR PAM: -5.0; D1 antagonist: 10.3

How did O=C(COC(=O)C12CC3CC(CC(O)(C3)C1)C2)NCCc1ccc(Cl)cc1 do in these assays?
Epigenetic reg: 0.0%; TRHR ag: -0.1; D1 ag: 1.1; D1 potentiator: -13.8; TRHR PAM: -8.4; D1 antagonist: -40.3*
